Measured values: the supplement of paper PMC7366291
Counter-ions that a name gives are not always drawn. ± gives the standard deviation of the averaged measurements.

Each compound was assayed on Danio rerio Tg(wt1b:EGFP) embryo, pronephros (assay: pronephric angle neck segment to proximal convoluted tubule (mean of left and right), fold change vs DMSO control; higher = larger pronephric angle). Conditions: 25 µM; exposure: 24-48 hpf.
Method in brief: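 Each feature value is a fold change relative to the mean of same-day DMSO-treated embryos. Embryos of the Tg(wt1b:EGFP) zebrafish line, dechorionated, received 25 μM compound in 0.5% DMSO from 24 to 48 hpf at 28.5°C, in HEPES-buffered E3 with 0.003% PTU. Distances and angles were computed by a Fiji macro from 16 manually set reference points on maximum projections of dorsal pronephros images, and values beyond 2 SD of the feature mean were removed.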

Structure (SMILES) | pronephric angle neck segment
CC[C@H](C)C(=O)O[C@H]1C[C@H](O)C=C2C=C[C@H](C)[C@H](CC[C@@H](O)C[C@@H](O)CC(=O)O)[C@H]21 [Pravastatin] | 1.03 ± 0.035
N=C(N)NC(=O)Cc1c(Cl)cccc1Cl [Guanfacine hydrochloride] | 0.978 ± 0.025
CC(=O)OCC(=O)[C@@]12OC(C)(C)O[C@@H]1C[C@H]1[C@@H]3C[C@H](F)C4=CC(=O)C=C[C@]4(C)[C@@]3(F)[C@@H](O)C[C@@]12C [Fluocinonide] | 1.05 ± 0.067
O=C1c2cccc3c2[C@H](CCC3)CN1[C@@H]1CN2CCC1CC2 [Palonosetron hydrochloride] | 1 ± 0.038
Nc1ccc(O)c(C(=O)O)c1 [Mesalamine] | 0.971 ± 0.018
COCC(=O)Nc1c(I)c(C(=O)NCC(O)CO)c(I)c(C(=O)N(C)CC(O)CO)c1I (stereo not drawn) [Iopromide] | 0.97 ± 0.023
CCN(CC)CC(=O)Nc1c(C)cccc1C [Lidocaine hydrochloride] | 0.9342 ± 0.0069
Nc1ccn([C@H]2CC[C@@H](CO)O2)c(=O)n1 [Zalcitabine] | 0.996 ± 0.015
CCC[C@H](N[C@@H](C)C(=O)N1[C@H](C(=O)O)C[C@@H]2CCCC[C@@H]21)C(=O)OCC [Perindopril] | 0.98 ± 0.026
COc1ccc(NS(=O)(=O)c2ccc(N)cc2)nn1 [Sulfamethoxypyridazine] | 1.006 ± 0.0011
CCOc1ccc(Cc2nccc3cc(OCC)c(OCC)cc23)cc1OCC [Ethaverine hydrochloride] | 0.989 ± 0.061
CC1Cc2ccccc2N1NC(=O)c1ccc(Cl)c(S(N)(=O)=O)c1 (stereo not drawn) [Indapamide] | 0.988 ± 0.041
CC(=O)Oc1ccc(C(c2ccc(OC(C)=O)cc2)c2ccccn2)cc1 [Bisacodyl] | 1.01 ± 0.016
CC1(C)[C@@H](OC(=O)CCC(=O)O)CC[C@]2(C)[C@H]3C(=O)C=C4[C@@H]5C[C@@](C)(C(=O)O)CC[C@]5(C)CC[C@@]4(C)[C@]3(C)CC[C@@H]12 [Carbenoxolone disodium salt] | 0.9894 ± 0.0072
O=c1n(CCCN2CCN(c3cccc(Cl)c3)CC2)nc2ccccn12 [Trazodone hydrochloride] | 0.997 ± 0.0034
O=C(O)c1cc(=O)c2c(OCC(O)COc3cccc4oc(C(=O)O)cc(=O)c34)cccc2o1 [Cromolyn disodium salt] | 1.0048 ± 0.00061
CCCCc1ccc2[nH]c(NC(=O)OC)nc2c1 [Parbendazole] | 1.81 ± 0.054

Structure (SMILES) | pronephric angle neck segment
CC(=O)Oc1cccc2c1C(=O)c1c(OC(C)=O)cc(C(=O)O)cc1C2=O [Diacerein] | 1.02 ± 0.021
COC(=O)[C@@H]1[C@H]2C[C@H]3c4[nH]c5ccccc5c4CCN3C[C@@H]2CC[C@@H]1O [Yohimbine hydrochloride] | 0.985 ± 0.082
CC(C)(C)NC[C@H](O)c1ccc(O)c(CO)c1 [Levalbuterol hydrochloride] | 0.998 ± 0.031
O=C(N[C@H](CO)[C@H](O)c1ccc([N+](=O)[O-])cc1)C(Cl)Cl [Chloramphenicol] | 0.935 ± 0.052
CC[C@@H]1C(=O)OC[C@@H]1Cc1cncn1C [Pilocarpine nitrate] | 1.02 ± 0.021
O=C(O)Cc1ccc(-c2ccccc2)cc1 [Felbinac] | 1.73 ± 0.04
CCCCC1(COC(=O)CCC(=O)O)C(=O)N(c2ccccc2)N(c2ccccc2)C1=O [Suxibuzone] | 0.992 ± 0.016
CC(C)NC[C@H](O)COc1cccc2ccccc12 [(S)-propranolol hydrochloride] | 0.9744 ± 0.0062
CCOc1ccccc1OC(c1ccccc1)C1CNCCO1 (stereo not drawn) [Reboxetine mesylate] | 0.99 ± 0.0046
CCC1(C)CC(=O)NC1=O (stereo not drawn) [Ethosuximide] | 0.972 ± 0.013
CO[C@@H]1[C@@H](OC(N)=O)[C@@H](O)[C@H](Oc2ccc3c(O)c(NC(=O)c4ccc(O)c(CC=C(C)C)c4)c(=O)oc3c2C)OC1(C)C [Novobiocin sodium salt] | 0.9784 ± 0.0046
C[C@@]1(O)CCOC(=O)C1 [Mevalonic-D, L acid lactone] | 1.062 ± 0.0042
C(=C\c1ccccc1)/CN1CCN(C(c2ccccc2)c2ccccc2)CC1 [Cinnarizine] | 0.995 ± 0.045
C#C[C@]1(O)CC[C@H]2[C@@H]3[C@H](C)CC4=C(CCC(=O)C4)[C@H]3CC[C@@]21C [Tibolone] | 0.924 ± 0.078
COc1c2occc2c(OC)c2c(=O)cc(C)oc12 [Khellin] | 1.03 ± 0.0013
CCN(CC)Cc1cc(Nc2ccnc3cc(Cl)ccc23)ccc1O [Amodiaquin dihydrochloride dihydrate] | 0.957 ± 0.016
